PubChem BioAssay
Calls of active or inactive are those of the source.

Assays:
[1] = test system: Plasmodium falciparum Sir2 (PF13_0152, Sir2A); assay: Plasmodium falciparum Sir2A binding compounds – biochemical, small-molecule microarray, 635 nm fluorescence, primary screen (AID 1098); conditions: fluorescence 635 nm, higher = more signal;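 further: score merges spot fluorescence intensity with its signal-to-noise ratio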
[2] = probe aDKK1 binding to arrayed compounds – biochemical, biotinylated probe, 635/667 nm fluorescence, primary screen (AID 1099); conditions: small-molecule microarray, higher = more signal;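 further: score merges 667nm spot fluorescence with signal to noise across triplicate slides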
[3] = probe aCHRDL2 binding to arrayed compounds – biochemical, biotinylated probe, 635/667 nm fluorescence, primary screen (AID 1100); conditions: small-molecule microarray, higher = more signal
[4] = change in splice reporter luminescence, either direction, cell-based, HEK293, spliceosome inhibition project, primary screen (AID 1101); conditions: HEK293 splicing luciferase reporter, 24 h, higher = more signal, called active from +8 up or from −8 down;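 further: HEK293 cells carrying a splicing-competent luciferase reporter gene; test concentration not given here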
[5] = target: Fibroblast growth factor 10 (Homo sapiens) (UniProt O15520); assay: compounds binding fibroblast growth factor 10 – biochemical, small-molecule microarray, 635 nm fluorescence, primary screen (AID 1102); conditions: FGF10 binding, fluorescence 635 nm, higher = more signal
Chain of Fibroblast growth factor 10 (Homo sapiens) (O15520 whole entry, looked up): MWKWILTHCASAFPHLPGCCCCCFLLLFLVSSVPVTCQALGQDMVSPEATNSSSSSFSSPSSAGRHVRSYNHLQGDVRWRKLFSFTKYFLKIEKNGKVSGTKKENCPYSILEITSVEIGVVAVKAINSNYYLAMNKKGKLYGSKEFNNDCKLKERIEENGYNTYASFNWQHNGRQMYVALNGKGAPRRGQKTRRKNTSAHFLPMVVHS

[6] = test system: glycogen synthase kinase-3 (GSK3A per assay name; protocol says GSK3B); assay: compounds binding glycogen synthase kinase-3 – biochemical, small-molecule microarray, 635 nm fluorescence, GSK3A, primary screen (AID 1103); conditions: fluorescence 635 nm, higher = more signal; further: the record names both GSK3A and GSK3B
[7] = target: Epidermal growth factor receptor (Homo sapiens) (UniProt P00533); assay: compounds binding epidermal growth factor receptor – biochemical, small-molecule microarray, 635 nm fluorescence, primary screen (AID 1104); conditions: EGFR binding, higher = more signal;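 further: score merges 667 nm emission intensity with spot signal to noise over triplicate slides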
Chain of Epidermal growth factor receptor (Homo sapiens) (P00533 whole entry, looked up): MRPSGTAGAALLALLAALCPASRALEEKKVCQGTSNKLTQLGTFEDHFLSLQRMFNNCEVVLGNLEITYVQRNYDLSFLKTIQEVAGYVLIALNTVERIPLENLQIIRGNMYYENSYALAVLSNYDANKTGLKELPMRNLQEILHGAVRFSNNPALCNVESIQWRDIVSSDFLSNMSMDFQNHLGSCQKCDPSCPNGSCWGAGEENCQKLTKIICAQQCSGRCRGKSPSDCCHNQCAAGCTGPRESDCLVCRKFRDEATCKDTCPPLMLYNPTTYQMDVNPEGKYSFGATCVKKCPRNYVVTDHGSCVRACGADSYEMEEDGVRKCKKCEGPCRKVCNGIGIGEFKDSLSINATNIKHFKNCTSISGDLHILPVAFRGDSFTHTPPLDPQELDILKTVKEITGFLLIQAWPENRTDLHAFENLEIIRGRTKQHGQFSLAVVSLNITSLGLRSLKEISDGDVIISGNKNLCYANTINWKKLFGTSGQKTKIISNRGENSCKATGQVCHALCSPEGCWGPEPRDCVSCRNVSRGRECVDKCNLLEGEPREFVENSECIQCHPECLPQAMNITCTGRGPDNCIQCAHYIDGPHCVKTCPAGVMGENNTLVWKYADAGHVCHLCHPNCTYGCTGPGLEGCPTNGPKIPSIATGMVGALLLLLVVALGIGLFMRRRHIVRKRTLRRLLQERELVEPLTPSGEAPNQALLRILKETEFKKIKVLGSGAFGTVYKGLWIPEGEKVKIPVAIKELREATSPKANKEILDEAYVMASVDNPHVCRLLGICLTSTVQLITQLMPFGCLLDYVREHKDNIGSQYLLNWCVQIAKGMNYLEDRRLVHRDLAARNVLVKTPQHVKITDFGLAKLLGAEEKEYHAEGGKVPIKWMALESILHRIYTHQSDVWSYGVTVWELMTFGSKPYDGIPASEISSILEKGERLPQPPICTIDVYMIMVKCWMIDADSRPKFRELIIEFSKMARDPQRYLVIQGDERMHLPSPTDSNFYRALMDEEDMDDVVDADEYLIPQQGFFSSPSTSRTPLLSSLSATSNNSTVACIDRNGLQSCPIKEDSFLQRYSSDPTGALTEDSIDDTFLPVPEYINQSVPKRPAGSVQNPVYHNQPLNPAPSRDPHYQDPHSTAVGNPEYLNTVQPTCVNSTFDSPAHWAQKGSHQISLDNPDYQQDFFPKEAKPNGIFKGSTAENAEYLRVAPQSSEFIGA

[8] = target: Follistatin-related protein 3 (Homo sapiens) (UniProt O95633); assay: compounds binding follistatin-related protein 3 – biochemical, small-molecule microarray, 635 nm fluorescence, primary screen (AID 1105); conditions: FSTL3 binding, higher = more signal;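 further: score merges emission near 667 nm and signal to noise per printed spot across three slides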
Chain of Follistatin-related protein 3 (Homo sapiens) (O95633 whole entry, looked up): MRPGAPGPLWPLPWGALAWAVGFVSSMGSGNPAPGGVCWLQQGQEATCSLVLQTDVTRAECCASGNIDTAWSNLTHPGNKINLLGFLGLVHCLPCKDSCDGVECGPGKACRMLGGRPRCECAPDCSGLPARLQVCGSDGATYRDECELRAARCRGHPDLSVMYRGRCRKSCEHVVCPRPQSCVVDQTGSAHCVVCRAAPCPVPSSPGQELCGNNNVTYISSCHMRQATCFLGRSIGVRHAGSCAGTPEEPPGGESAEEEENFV

[9] = target: Dickkopf-related protein 1 (Homo sapiens) (UniProt O94907); assay: small molecules binding DKK1 protein – biochemical, small-molecule microarray, 635 nm fluorescence scan, primary screen (AID 1106); conditions: higher = more signal;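 further: score merges emission near 667 nm with signal to noise over three replicate slides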
Chain of Dickkopf-related protein 1 (Homo sapiens) (O94907 whole entry, looked up): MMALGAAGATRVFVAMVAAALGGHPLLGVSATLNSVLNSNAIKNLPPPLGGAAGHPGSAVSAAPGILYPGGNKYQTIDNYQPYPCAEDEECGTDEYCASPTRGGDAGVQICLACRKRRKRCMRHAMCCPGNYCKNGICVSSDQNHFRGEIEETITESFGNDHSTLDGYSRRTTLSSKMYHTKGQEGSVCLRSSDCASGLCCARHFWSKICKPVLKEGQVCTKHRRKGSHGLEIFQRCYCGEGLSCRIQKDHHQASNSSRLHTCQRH

[10] = test system: Inhibin beta A chain (activin A); assay: small molecules binding activin A – biochemical, small-molecule microarray, 635 nm fluorescence scan, primary screen (AID 1107); conditions: INHBA, higher = more signal;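 further: mouse activin A protein probed at 4.33 µg/mL on printed slides; score merges bound-protein fluorescence near 667 nm with spot signal-to-noise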
[11] = test system: Human papillomavirus type 1a protein E7 (residues 44-93); assay: small molecules binding HPV E7 44-93 – biochemical, small-molecule microarray, residues 44-93, 635 nm fluorescence, primary screen (AID 1108); conditions: fluorescence 635 nm, higher = more signal;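 further: E7 fragment applied at 1 µg/mL in TBST for 1 h at 4 C; score combines spot fluorescence with its signal to noise ratio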
[12] = hepatitis C replication reporter changes, two-sided – Huh7 cells, luciferase reporter, HCV replication inhibitor project, primary screen (AID 1109); conditions: Huh7 HCV replicon luciferase reporter, 48 h; higher = more signal;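 further: huh7 hepatoma cells harbouring a luciferase neomycin HCV replicon reporter; luciferase luminescence as measure of HCV replicon replication; test concentration not given here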
[13] = target: Left-right determination factor 2 (Homo sapiens) (UniProt O00292); assay: small molecules binding LEFTY2 protein – biochemical, small-molecule microarray, 635 nm fluorescence scan, primary screen (AID 1110); conditions: higher = more signal
Chain of Left-right determination factor 2 (Homo sapiens) (O00292 whole entry, looked up): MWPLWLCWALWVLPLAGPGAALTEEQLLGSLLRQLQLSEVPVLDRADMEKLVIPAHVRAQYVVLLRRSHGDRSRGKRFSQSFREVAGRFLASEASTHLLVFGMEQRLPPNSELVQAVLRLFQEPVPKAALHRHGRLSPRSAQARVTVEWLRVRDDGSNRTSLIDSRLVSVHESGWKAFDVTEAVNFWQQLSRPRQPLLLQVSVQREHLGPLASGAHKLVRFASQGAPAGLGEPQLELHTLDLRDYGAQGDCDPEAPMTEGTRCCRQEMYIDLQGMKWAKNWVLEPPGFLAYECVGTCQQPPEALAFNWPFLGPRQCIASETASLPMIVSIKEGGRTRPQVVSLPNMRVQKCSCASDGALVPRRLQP

[14] = target: Calmodulin-1 (Homo sapiens) (UniProt P0DP23); assay: small molecules binding calmodulin-1 with EGTA – biochemical, small-molecule microarray, Cy5-labelled CALM1, profiling panel (AID 1111); conditions: Cy5-CALM1 binding fluorescence, higher = more signal;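 further: labelled calmodulin applied in Tris saline Tween buffer holding calcium plus EGTA and DTT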
[15] = target: Calmodulin-1 (Homo sapiens) (UniProt P0DP23); assay: small molecules binding Ca-loaded calmodulin-1 – biochemical, small-molecule microarray, Cy5-labelled CALM1, plus calcium, artefact control for SMM control-protein annotation, profiling panel (AID 1112); conditions: Cy5-CALM1 binding fluorescence, higher = more signal;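 further: score merges spot fluorescence with signal to noise from triplicate slides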
[16] = probe aWnt5a binding to arrayed compounds – biochemical, biotinylated probe, 635/667 nm fluorescence, primary screen (AID 1113); conditions: small-molecule microarray, higher = more signal;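 further: score merges 667 nm fluorescence intensity with signal-to-noise per printed feature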
[17] = probe aShh binding to arrayed compounds – biochemical, biotinylated probe, 635/667 nm fluorescence, primary screen (AID 1114); conditions: small-molecule microarray, higher = more signal;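 further: probe is biotin-labelled aShh protein from a stem cell growth factor screen; measures binding of labelled protein to compounds printed on the slide; score merges feature fluorescence at 667 nm with signal-to-noise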
[18] = probe aNog binding to arrayed compounds – biochemical, biotinylated probe, 635/667 nm fluorescence, primary screen (AID 1115); conditions: small-molecule microarray, higher = more signal;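 further: probe is biotinylated aNog protein used at 0.15 µg/mL for 1 h at 4 C; z-score combines 667 nm fluorescence of each spot with its signal to noise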
[19] = target: Torsin-1A-interacting protein 1 (Homo sapiens) (UniProt Q5JTV8); assay: compound microarray binding of lysate hLAP1 – cell lysate, small-molecule microarray, COS7 lysate, 635/667 nm fluorescence, primary screen (AID 1116); conditions: 635 nm fluorescence, higher = more signal
Chain of Torsin-1A-interacting protein 1 (Homo sapiens) (Q5JTV8 whole entry, looked up): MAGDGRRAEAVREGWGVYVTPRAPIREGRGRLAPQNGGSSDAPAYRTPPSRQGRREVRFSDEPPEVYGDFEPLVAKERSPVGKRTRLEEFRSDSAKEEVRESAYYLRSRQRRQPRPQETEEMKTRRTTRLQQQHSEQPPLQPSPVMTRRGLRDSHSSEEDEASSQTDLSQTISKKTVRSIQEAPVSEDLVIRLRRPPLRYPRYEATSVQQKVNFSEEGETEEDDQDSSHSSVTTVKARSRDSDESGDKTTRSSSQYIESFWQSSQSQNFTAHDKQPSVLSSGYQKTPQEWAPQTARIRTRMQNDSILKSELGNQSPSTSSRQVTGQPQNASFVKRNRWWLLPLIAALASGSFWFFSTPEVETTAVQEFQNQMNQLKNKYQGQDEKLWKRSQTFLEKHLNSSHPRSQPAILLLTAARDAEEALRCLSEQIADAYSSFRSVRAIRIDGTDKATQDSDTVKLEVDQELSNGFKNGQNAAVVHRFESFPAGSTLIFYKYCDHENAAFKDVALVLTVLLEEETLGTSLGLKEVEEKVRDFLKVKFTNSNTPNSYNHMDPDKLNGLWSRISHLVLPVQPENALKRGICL

[20] = target: Alpha-bungarotoxin (Bungarus multicinctus) (UniProt P60615); assay: compounds binding labelled alpha-BTX control protein – biochemical, small-molecule microarray, Alexa647 label, 635/667 nm fluorescence, artefact control for SMM control protein annotation, profiling panel (AID 1117); conditions: alpha-BTX-A647 binding fluorescence, higher = more signal
Chain of Alpha-bungarotoxin (Bungarus multicinctus) (P60615 whole entry, looked up): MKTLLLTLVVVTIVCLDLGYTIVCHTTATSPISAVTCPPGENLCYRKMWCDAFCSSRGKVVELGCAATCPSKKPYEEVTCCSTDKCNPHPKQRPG

Row | SMILES | composite z-score [1] | composite z-score [2] | composite z-score [3] | z-score [4] | composite z-score [5] | composite z-score [6] | composite z-score [7] | composite z-score [8] | composite z-score [9] | composite z-score [10] | composite z-score [11] | z-score [12] | composite z-score [13] | composite z-score [14] | composite z-score [15] | composite z-score [16] | composite z-score [17] | composite z-score [18] | composite z-score [19] | composite z-score [20]
1 | O=C1O[C@@H](c2ccccc2)[C@@H](c2ccccc2)N2[C@@H](c3ccc(O)cc3)[C@]3(C(=O)Nc4ccccc43)[C@@H](C(=O)Nc3nc4ccccc4s3)[C@H]12 | 1.38 | -0.111 | 0.02 | 0.641 (inactive) | 0.488 | 0.878 | -0.104 | 0.415 | 0.065 | 0.3 | 1.36 | -2.35 | 0.0034 | 1.28 | -0.596 | 0.0495 | 0.0815 | -0.179 | 0.0579 | 1.32
2 | CC(C)OC(=O)CC(=O)CC(O)c1cccc(C#N)c1 (stereo not given) | 0.431 | 0.662 | 1.04 | -1.69 (inactive) | 0.632 | 0.646 | 0.23 | 0.74 | -0.618 | 0.964 | 1.32 | -0.664 | -0.0472 | 0.552 | 0.252 | -0.0944 | -0.16 | -0.0956 | 1.39 | 0.684
3 | C=C(/C=C/CNS(=O)(=O)c1ccc(C)cc1)[C@H](O)[C@H]1CCCN1S(=O)(=O)c1ccccc1[N+](=O)[O-] | 0.61 | 0.0684 | 0.0163 | -0.112 (inactive) | 0.582 | 0.139 | 0.669 | 0.998 | 0.727 | 0.809 | -0.197 | -2.48 | 0.77 | -0.115 | -0.795 | -0.119 | -0.138 | -0.272 | 0.581 | 0.616
4 | O=C1O[C@@H](c2ccccc2)[C@@H](c2ccccc2)N2[C@@H](c3ccc(O)cc3)[C@]3(C(=O)Nc4ccc(C#CCCO)cc43)[C@@H](C(=O)NC[C@H](O)c3ccccc3)[C@H]12 | -0.029 | -0.301 | 0.785 | 0.0041 (inactive) | -1.01 | -0.375 | -0.637 | -0.802 | -1.26 | -0.926 | 0.334 | 0.0035 | -1.87 | -0.282 | 0.374 | -0.243 | 0.057 | 1.4 | -0.138 | -0.588
5 | C=CC[C@H](OC(=O)Nc1ccc(OC)cc1)c1ccc(O)c2ccccc12 | 1.24 | 0.121 | 0.0255 | 3.32 (inactive) | 0.82 | 1.29 | 0.547 | 1.26 | 0.92 | 1.05 | 1.07 | -3.63 | 0.848 | 0.107 | -0.636 | 0.0511 | 0.0469 | 0.241 | 0.505 | 1.78
6 | C=C(COC)/C(=C/C[C@@H](OC(=O)c1ccncc1)c1ccc(CO)o1)c1cnc2ccccc2c1 | 1.06 | -0.182 | -0.386 | 0.773 (inactive) | 1.59 | 1.35 | 1.59 | 1.57 | 1.2 | 1.87 | 1.42 | -0.632 | 1.03 | 0.274 | -0.851 | 0.0037 | 0.365 | 0.557 | 1.83 | 2.65
7 | C=CCNC(=O)[C@@H]1[C@H]2C(=O)O[C@H](c3ccccc3)[C@H](c3ccccc3)N2[C@H](c2ccc(OCCO)cc2)[C@@]12C(=O)N(C(=O)OCCOC)c1ccc(C#CC3=CCCCC3)cc12 | 1.11 | 0.331 | -0.112 | -0.57 (inactive) | 0.957 | 1.28 | 0.552 | 1.06 | 0.44 | 0.726 | 1.34 | -1.68 | 0.509 | 1.66 | 0.283 | -0.0051 | 0.13 | -0.375 | 0.642 | 0.84
8 | Cc1c(NC(=O)/C(C#N)=C/C=C/c2ccc(N(C)C)cc2)c(=O)n(-c2ccccc2)n1C | 0.917 | 0.735 | 0.294 | -0.0455 (inactive) | 0.89 | 1.02 | 0.994 | 0.788 | 0.646 | 1.08 | 0.55 | -0.754 | 0.431 | 0.824 | -0.224 | 0.19 | 0.173 | 0.432 | 1.69 | 1.04
9 | COCCOC(=O)N1C(=O)[C@@]2(c3ccccc31)[C@H](c1ccc(OCCO)cc1)N1[C@H](c3ccccc3)[C@H](c3ccccc3)OC(=O)[C@H]1[C@@H]2C(=O)Nc1nc2ccccc2s1 | 1.45 | -0.223 | 0.414 | 0.579 (inactive) | 0.967 | 0.986 | 0.545 | 0.852 | 0.293 | 0.34 | 1.34 | -1.33 | 0.492 | 1.68 | 0.397 | 0.0431 | -0.0769 | 0.516 | 0.903 | 1.13
10 | C=CCN1Cc2ccccc2C[C@@]2(N=C(c3ccc(OCCCO)cc3)O[C@H]2c2ccccc2)C1=O | 0.907 | 0.189 | 0.512 | 6.55 (inactive) | 1.17 | 1.26 | 0.147 | 0.363 | 0.0968 | 1.03 | 1.46 | -3.08 | 0.473 | 2.97 | -0.398 | 0.0873 | 0.19 | -0.179 | 1.2 | 1.15
11 | CC(C)C(=C=CC[C@@H](O)c1ccccc1OCCO)C[C@@H](O)COCc1ccccc1 | 1.23 | 0.469 | 0.264 | -2.12 (inactive) | 1.35 | -0.0582 | 0.22 | 0.589 | -0.691 | 1.35 | 0.247 | -1.21 | 0.639 | 0.277 | 0.652 | -0.128 | -0.0769 | 0.583 | 0.573 | -0.345
